Assay outcomes deposited in PubChem by National Center for Advancing Translational Sciences (NCATS).
TDP1 cell CPT = qHTS for Inhibitors of human tyrosyl-DNA phosphodiesterase 1 (TDP1): qHTS in cells in presence of CPT. chicken DT40 Tdp1-/-;hTDP1 cells + 20 nM CPT, ATP luminescence, 48 h. Potency, µM (highest dose often 46.2 µM), usual class: inhibitors. 12% of 420,000 active; also: nearly all actives have a fitted effect of over 55% in size
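Cell growth measured by CellTiter-Glo luminescence after a minimum 48 h, 37 C compound exposure with 20 nM CPT in Tdp1-knockout DT40 cells stably expressing hTDP1, seeded 400/well; qHTS titration format.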
TGFb SMAD3 inh = qHTS for Inhibitors of TGF-b; HepG2 CAGA-GFP TGF-b/SMAD3 reporter, GFP fluorescence, 18 h; TGF-beta stimulated, 500 pg/mL final; Potency, µM (top dose mostly 46.1 µM), usual class: inhibitors; 1.2% of 410,000 active; AID 588855, 2011; also: nearly all actives have a fitted effect of over 65% in size
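HEPG2 CAGA-GFP cells (1000/well, DMEM with 1% FBS) were pre-incubated 2 h at 37 degrees C, given compound by pin tool, then stimulated with TGF-beta at 500 pg/mL final for 18 h before per-cell GFP fluorescence imaging.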
HepG2 viability = qHTS for Inhibitors of TGF-b: Cytotox Counterscreen | HepG2 CAGA-GFP viability, ATP luminescence, 18 h | Potency, µM (top dose mostly 46.1 µM), actives largely listed as cytotoxic | 0.76% of 410,000 active | AID 588856, 2011
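HepG2 CAGA-GFP cells (1000/well, DMEM with 1% FBS) received compound, then TGF-beta at 500 pg/mL final, and were incubated 18 hours at 37 degrees C. Viability was read by CellTiter-Glo luminescence. Media-only wells were set as complete cell-killing and DMSO as no toxicity.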
IL1B secr inh = qHTS for Inhibitors of Inflammasome Signaling: IL-1-beta AlphaLISA Primary Screen; THP-1 LPS/ATP IL-1B secretion, AlphaLISA, 16 h; active compounds read low; activity change, % at 57.5 µM; 4.7% of 360,000 active; in the data active = activity change below about -50%; inconclusive = mostly about -30% to -49%
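Secreted IL-1B measured by AlphaLISA bead assay after 16 h compound exposure of THP-1 cells; compounds (final up to 57.5 uM) added 1 h before LPS (250 ng/mL) and ATP (1.25 mM) stimulation; lower signal means less secretion.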
TDP1 block = qHTS Assay for Inhibitors of Tyrosyl-DNA Phosphodiesterase (TDP1). Tyrosyl-DNA phosphodiesterase 1 (Homo sapiens), Q9NUW8. recombinant TDP1, AlphaScreen DNA substrate cleavage. Potency, µM (highest dose often 130 µM), usual class: inhibitors. 0.28% of 350,000 active. AID 485290, 2010; also: nearly all actives have a fitted effect of over 40% in size
Target sequence (Q9NUW8 whole entry, looked up): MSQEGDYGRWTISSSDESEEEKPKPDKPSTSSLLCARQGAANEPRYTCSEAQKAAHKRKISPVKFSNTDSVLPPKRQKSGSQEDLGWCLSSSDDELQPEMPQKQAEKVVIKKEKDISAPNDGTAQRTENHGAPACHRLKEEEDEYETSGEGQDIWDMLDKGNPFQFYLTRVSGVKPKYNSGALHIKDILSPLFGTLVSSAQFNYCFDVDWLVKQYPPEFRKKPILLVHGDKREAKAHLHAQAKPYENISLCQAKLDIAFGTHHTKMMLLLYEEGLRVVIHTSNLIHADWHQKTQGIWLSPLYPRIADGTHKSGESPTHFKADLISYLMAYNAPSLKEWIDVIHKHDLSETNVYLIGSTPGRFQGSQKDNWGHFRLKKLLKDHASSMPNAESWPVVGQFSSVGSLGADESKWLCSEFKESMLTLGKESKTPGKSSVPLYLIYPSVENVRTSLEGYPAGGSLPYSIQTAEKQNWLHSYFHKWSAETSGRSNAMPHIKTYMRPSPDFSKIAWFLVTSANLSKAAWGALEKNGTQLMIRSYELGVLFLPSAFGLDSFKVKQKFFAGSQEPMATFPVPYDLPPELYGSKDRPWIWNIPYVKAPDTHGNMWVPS
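Recombinant human Tdp1 (E. coli-expressed, 1 nM final) preincubated with compounds 15 min at room temperature, then 5'-biotin/3'-phosphotyrosine-FITC DNA substrate (15 nM final) added for 5 min. AlphaScreen beads (10 ug/ml final) added 10 min; cleavage lowers signal.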
DT40 TDP1 no CPT = qHTS for Inhibitors of human tyrosyl-DNA phosphodiesterase 1 (TDP1): qHTS in cells in absence of CPT. 15% of 420,000 active. AID 686978, 2013. Potency, µM (series often up to 46.2 µM), most hits filed as inhibitors. DT40 Tdp1-/- hTDP1 cells, no CPT, ATP luminescence, 48 h; also: nearly all actives have a fitted effect of over 55% in size
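Chicken DT40 Tdp1-/- cells complemented with human TDP1, screened without camptothecin (DMSO vehicle only), 400 cells/well. Compounds pin-transferred, cells incubated at 37 °C for at least 48 hr. Growth read as ATP-dependent luminescence (CellTiter-Glo, 30 min at RT).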
A number is an active result; - = inactive; ? = inconclusive; . = no result given; [ ] = dose if it differs, or a comment. A selection: hits, their analogues and other compounds. The true share with any hit is near 18%. Unless noted, calls follow the shape of the dose curve; as a rule, active = well fitted curve in the direction sought with a large enough effect; inconclusive = small, poorly fitted or top-dose-only effect, or another doubt; inactive = no such curve, though single readings can be large; an effect the other way counts as inactive or inconclusive.

SMILES	TDP1 cell CPT	TGFb SMAD3 inh	HepG2 viability	IL1B secr inh	TDP1 block	DT40 TDP1 no CPT
CCc1ccc(-c2csc(NC(=O)C3=COCCO3)n2)cc1	11.6µM	?	-	-	-	?
O=C(N/N=C/c1ccc([N+](=O)[O-])cc1)c1ccccc1OCc1ccccc1	-	-	-	-	-	?
CCc1ccc(CNC(=O)CSc2cc(=O)n(CC)c3ccccc23)cc1	20.6µM	?	-	.	-	8.2µM
Cc1ccc(S(=O)(=O)N2CCc3cc(C(=O)N(C)Cc4ccccc4)ccc32)cc1	14.6µM	?	-	.	-	13µM
COc1cc2ncc(S(=O)(=O)c3ccccc3)c(N3CCCC(C)C3)c2cc1OC (configuration not stated)	?	?	-	-	.	12µM
COc1cccc(OC)c1C(=O)NCCc1sc(-c2cccc(F)c2)nc1C	?	-	-	.	-	?
COc1ccc2cc(CN(C(=O)c3cc(C)nn3C)C3CC3)c(-c3ccc(Cl)cc3)nc2c1	-	.	.	.	.	?
CSCC[C@H](N)C(=O)N[C@@H](C)C(=O)NCC(=O)N[C@@H](CCCN=C(N)N)C(=O)N[C@@H](CO)C(=O)NCC(=O)N[C@@H](CC(=O)O)C(=O)N[C@@H](CO)C(=O)N[C@@H](CC(=O)O)C(=O)N[C@@H](CCC(=O)O)C(=O)N[C@@H](CC(=O)O)C(=O)N[C@@H](CC(C)C)C(=O)N[C@@H](CC(C)C)C(=O)N[C@@H](CCCCN)C(=O)N[C@@H](C)C(=O)N[C@H](C(=O)O)C(C)C	.	.	.	.	-	.
Cc1nc(N2CCOCC2)c2c(C)c(C(=O)Nc3ccc(F)cc3F)sc2n1	-	-	-	-68	-	?
COc1cc(C2c3[nH]c4ccccc4c3CC3COC(=O)N32)cc(OC)c1O (configuration not stated)	0.29µM	-	-	-	.	0.29µM
Nc1ccc(N2CCN(c3ncc(C(F)(F)F)cc3Cl)CC2)c(C(F)(F)F)c1	.	?	-	.	-	.
CC(C)(C)OC(=O)Cc1nnc(C(C(=O)OCc2ccccc2)c2ccccc2)o1 (configuration not stated)	.	.	.	.	-	.
CCOC(=O)c1c(CN2CCN(c3ccccc3)CC2)oc2cc(Br)c(O)cc12	?	?	-	-	.	?
COCCNC(=O)C1(C)CCCN(C(=O)c2ccccc2)C1 (configuration not stated)	-	-	-	-	.	-
CCC/C(C#Cc1ccsc1)=C1/c2ccccc2C(=O)N1c1ccccc1	?	?	-	-89	-	?
COc1ccc(NC(=O)C2=C(C)Nc3c(C(=O)Nc4ccc(C)cc4)cnn3C2c2cc(OC)ccc2OC)cc1 (configuration not stated)	-	-	-	.	-	?
CCOC(=O)N1CCC(n2c(SCC(=O)N3CCC(C)CC3)nc3ccccc3c2=O)CC1	16µM	-	-	?	-	?
COCCNC(=O)C1(C)CCCN(CCC(=O)c2ccc(Br)cc2)C1 (configuration not stated)	5.8µM	16µM	13µM	-	.	7.3µM
C=COCCCNc1ncnc2sc(-c3ccccc3)cc12	16µM	?	-	-	.	15µM
CCCC1(c2ccccc2)NC(=O)N(CC(=O)Nc2cc(OC)cc(OC)c2)C1=O (configuration not stated)	-	-	-	-	-[0.0935 µM]	?
COc1ccc(CNC(=O)c2cccn2-c2nnc(N3CCCCC3)s2)c(OC)c1	?	?	-	.	-	23µM
Cc1cc(C(=O)NC2CCCc3c2cnn3-c2ccc(C)c(C)c2)nc(C)n1 (configuration not stated)	?	-	-	-	-	16µM
N/C(=N\OC(=O)c1ccc(=O)n(Cc2ccccc2)c1)c1ccccn1	?	-	-	-	-	?
CN1CCN(S(=O)(=O)c2cccc(C(=O)N(Cc3ccccc3)c3ccccc3)c2)CC1	?	-	-	-	.	?
COc1ccc(-c2nc3c(Cl)cc(C(F)(F)F)cn3c2Cc2cccc(F)c2)cc1OC	23.1µM	?	-	?	.	18.4µM
SMILES	TDP1 cell CPT	TGFb SMAD3 inh	HepG2 viability	IL1B secr inh	TDP1 block	DT40 TDP1 no CPT
OC(COc1ccc(Cl)cc1Cl)CN1CCc2ccccc2C1 (configuration not stated)	?	?	-	-	-	?
Cn1c(N)c(C(=O)CCl)c(=O)n(C)c1=O	7.3µM	-	-	?	-	?
CCOC(=O)c1cccc(NC(=O)c2cc(S(=O)(=O)N3CCCCCC3)cn2C)c1	?	?	-	.	-	?
O=C(CCn1cncn1)NCC1Cc2cc(-c3ccsc3)cc(Cl)c2O1 (configuration not stated)	-	.	.	.	.	-
CCOc1cc(CNCCSc2nnnn2C)cc(Cl)c1OCc1ccc(Cl)cc1	13µM	?	-	.	-	13µM
Cc1ccsc1CN(C)C(=O)C(NC(=O)c1cccc(S(=O)(=O)N2CCOCC2)c1)C(C)C (configuration not stated)	12µM	-	-	-	-	?
CCOc1ccc2nc(NC(=O)c3cccc(N4C(=O)CCC4=O)c3)sc2c1	-	-	-	-	.	?
C#Cc1ccc(NC(=O)C2(C)CCN2C(=O)C2(c3ccccc3)CCCC2)cc1 (configuration not stated)	23µM	?	-	?	.	16µM
CCn1cnc2sc(C(=O)N(Cc3ccc(N(C)C)cc3)Cc3ccco3)c(C)c2c1=O	?	-	-	-76	-	?
COc1ccc(NC(=O)CSc2nnc(NC(=O)Nc3ccc(OC)cc3)s2)cc1	-	-	-	.	-	-
Cc1ccccc1NC(=O)c1cccc(NC(=O)c2c(C(=O)O)cccc2[N+](=O)[O-])c1	-	-	-	-	.	-
OC[C@@H]1[C@@H](c2ccccc2)C(c2cccc(Cl)c2)=NN1c1ccccc1	21µM	?	-	?	25µM	21µM
CC(=O)c1cccc(NS(=O)(=O)c2cc3c(cc2C)NC(=O)CO3)c1	-	-	-	-	-	-
Cc1cc(C)c2c(NC(=O)CCl)nn(C)c2n1	13µM	-	-	-98	-	12µM
CCOc1ccc(OCC)c(S(=O)(=O)n2cnc(C)c2)c1	-	-	-	-	.	-
O=[N+]([O-])c1ccc(Nc2nc(N/N=C/c3cccc(F)c3)nc(N3CCCC3)n2)cc1	6.5µM	-	-	?	-	8.2µM
CCc1c(-c2ccc(Br)cc2)ncn1Cc1cccc(-c2ccccc2)c1	7.3µM	.	.	-62	.	5.2µM
Cc1cc(C(=O)COC(=O)c2cnccn2)c(C)n1-c1ccc(Br)cc1	-	-	-	-	-	?
O=C(CSc1nnc(CNC(=O)c2c(F)cccc2F)o1)NCc1ccco1	-	-	-	-	50µM	-
O=C(O)CCCNc1cc(N2CCN(C3CCCCC3)CC2)c2noc3c2c1C(=O)c1ccccc1-3	-	-	-	.	-	-
